Measurements as given in PubChem BioAssay AID1159580 (chemical genetic matrix, 2015).
Among all 5,500 compounds or so, about 2,000 (36%) were called active. About 18% were inconclusive and are not listed. No stated cut-off is given here; in the data, active means normalized growth mostly below about 0.91 (no sharp cut-off); inconclusive means no clear call, values can overlap the other calls; inactive means mostly above about 0.92. Some of the results follow.

Test: chemical genetic growth profiling, strain panel (AID 1159580);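 further: tested at 20 µM; growth read once vehicle control cultures reached saturation at 30 °C; 1 = growth at the plate median or of vehicle wells; lower values mean less growth of the strain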
Conditions: growth OD

Measured: normalized growth

Nc1ccn(C2O[C@H](CO)[C@@H](O)[C@H]2O)c(=O)n1 (some centres undefined)
inactive: S. cerevisiae deletion strains, locus YJR075W, strain HOC1, active compounds read low 1.02 | S. cerevisiae deletion strains, locus YKL009W, strain mrt4, active compounds read low 1.04 | S. cerevisiae deletion strains, locus YKL068W, active compounds read low 1 | S. cerevisiae deletion strains, locus YKL085W, strain MDH1 (second series), active compounds read low 1 | S. cerevisiae deletion strains, locus YKL085W, strain MDH1, active compounds read low 1 | S. cerevisiae deletion strains, locus YKL160W, strain elf1, active compounds read low 0.994 | S. cerevisiae deletion strains, locus YKL190W, strain CNB1, active compounds read low 0.989 | S. cerevisiae deletion strains, locus YKR001C, strain vps1, active compounds read low 1.03 | S. cerevisiae deletion strains, locus YKR026C, strain gcn3, active compounds read low 1 | S. cerevisiae deletion strains, locus YKR091W, strain srl3, active compounds read low 0.986 | S. cerevisiae deletion strains, locus YLL001W, strain dnm1, active compounds read low 0.989 | S. cerevisiae deletion strains, locus YLL026W, active compounds read low 0.994 | S. cerevisiae deletion strains, locus YLL041C, strain sdh2, active compounds read low 0.987 | S. cerevisiae deletion strains, locus YLR027C, strain aat2, active compounds read low 0.984 | S. cerevisiae deletion strains, locus YLR039C, strain RIC1, active compounds read low 1.01 | S. cerevisiae deletion strains, locus YLR058C, strain SHM2, active compounds read low 0.998 | S. cerevisiae deletion strains, locus YLR102C, strain apc9, active compounds read low 1.01 | S. cerevisiae deletion strains, locus YLR113W, strain HOG1, active compounds read low 1.01 | S. cerevisiae deletion strains, locus YLR221C, strain rsa3, active compounds read low 1 | S. cerevisiae deletion strains, locus YLR258W, strain gsy2, active compounds read low 1 | S. cerevisiae deletion strains, locus YLR262C, strain YPT6 (second series), active compounds read low 0.992 | S. cerevisiae deletion strains, locus YLR262C, strain YPT6, active compounds read low 1.05 | S. cerevisiae deletion strains, locus YLR268W, strain sec22, active compounds read low 1.05 | S. cerevisiae deletion strains, locus YLR320W, strain mms22, active compounds read low 0.995 | S. cerevisiae deletion strains, locus YLR330W, strain CHS5, active compounds read low 0.986 | S. cerevisiae deletion strains, locus YLR342W, strain FKS1 (second series), active compounds read low 1.02 | S. cerevisiae deletion strains, locus YLR342W, strain FKS1, active compounds read low 0.995 | S. cerevisiae deletion strains, locus YLR357W, strain rsc2, active compounds read low 0.964 | S. cerevisiae deletion strains, locus YLR370C, strain arc18, active compounds read low 0.998 | S. cerevisiae deletion strains, locus YLR371W, strain rom2, active compounds read low 1.01 | S. cerevisiae deletion strains, locus YLR384C, strain iki3, active compounds read low 1 | S. cerevisiae deletion strains, locus YLR418C, strain cdc73, active compounds read low 1.01 | S. cerevisiae deletion strains, locus YML016C, strain PPZ1, active compounds read low 1 | S. cerevisiae deletion strains, locus YML032C, strain rad52, active compounds read low 0.993 | S. cerevisiae deletion strains, locus YML120C, strain ndi1, active compounds read low 0.979 | S. cerevisiae deletion strains, locus YML124C, strain tub3, active compounds read low 1.01 | S. cerevisiae deletion strains, locus YMR058W, strain fet3, active compounds read low 0.983 | S. cerevisiae deletion strains, locus YMR078C, strain ctf18, active compounds read low 1.02 | S. cerevisiae deletion strains, locus YMR125W, strain sto1, active compounds read low 0.973 | S. cerevisiae deletion strains, locus YMR129W, active compounds read low 0.991 | S. cerevisiae deletion strains, locus YMR205C, strain PFK2, active compounds read low 0.998 | S. cerevisiae deletion strains, locus YMR223W, strain ubp8, active compounds read low 1.02 | S. cerevisiae deletion strains, locus YMR231W, strain pep5, active compounds read low 0.979 | S. cerevisiae deletion strains, locus YMR307W, strain GAS1, active compounds read low 1.05 | S. cerevisiae deletion strains, locus YNL067W, strain RPL9B, active compounds read low 1.03 | S. cerevisiae deletion strains, locus YNL071W, strain lat1, active compounds read low 0.983 | S. cerevisiae deletion strains, locus YNL128W, strain TEP1, active compounds read low 1.01 | S. cerevisiae deletion strains, locus YNL153C, strain GIM3, active compounds read low 1.03 | S. cerevisiae deletion strains, locus YNL183C, strain NPR1, active compounds read low 0.933 | S. cerevisiae deletion strains, locus YNL209W, strain ssb2, active compounds read low 0.992 | S. cerevisiae deletion strains, locus YNL233W, strain BNI4, active compounds read low 1.05 | S. cerevisiae deletion strains, locus YNL248C, strain rpa49, active compounds read low 0.984 | S. cerevisiae deletion strains, locus YNL250W, strain rad50, active compounds read low 1 | S. cerevisiae deletion strains, locus YNL271C, strain bni1, active compounds read low 1.01 | S. cerevisiae deletion strains, locus YNL298W, strain CLA4, active compounds read low 1 | S. cerevisiae deletion strains, locus YNL307C, strain MCK1, active compounds read low 1.02 | S. cerevisiae deletion strains, locus YNL322C, strain KRE1 (second series), active compounds read low 1.01 | S. cerevisiae deletion strains, locus YNR049C, strain mso1, active compounds read low 0.985 | S. cerevisiae deletion strains, locus YNR052C, strain pop2, active compounds read low 1.01 | S. cerevisiae deletion strains, locus YOL006C, strain TOP1, active compounds read low 1.09 | S. cerevisiae deletion strains, locus YOL012C, strain htz1 0.74 | S. cerevisiae deletion strains, locus YOL147C, strain pex11, active compounds read low 1 | S. cerevisiae deletion strains, locus YOR001W, strain rrp6, active compounds read low 0.98 | S. cerevisiae deletion strains, locus YOR061W, strain CKA2, active compounds read low 1.01 | S. cerevisiae deletion strains, locus YOR069W, strain VPS5, active compounds read low 1.01 | S. cerevisiae deletion strains, locus YOR070C, strain gyp1, active compounds read low 1 | S. cerevisiae deletion strains, locus YOR080W, strain dia2, active compounds read low 1 | S. cerevisiae deletion strains, locus YOR083W, strain WHI5, active compounds read low 0.992 | S. cerevisiae deletion strains, locus YOR106W, strain vam3, active compounds read low 1.02 | S. cerevisiae deletion strains, locus YOR136W, strain idh2, active compounds read low 1.01 | S. cerevisiae deletion strains, locus YOR144C, strain elg1, active compounds read low 1.01 | S. cerevisiae deletion strains, locus YOR184W, strain ser1, active compounds read low 1.02 | S. cerevisiae deletion strains, locus YOR231W, strain MKK1, active compounds read low 0.997 | S. cerevisiae deletion strains, locus YOR265W, strain rbl2, active compounds read low 0.988 | S. cerevisiae deletion strains, locus YOR270C, strain vph1, active compounds read low 0.956 | S. cerevisiae deletion strains, locus YOR290C, strain snf2, active compounds read low 0.989 | S. cerevisiae deletion strains, locus YOR316C, strain cot1, active compounds read low 1.01 | S. cerevisiae deletion strains, locus YPL051W, strain arl3, active compounds read low 1 | S. cerevisiae deletion strains, locus YPL055C, strain LGE1, active compounds read low 1.01 | S. cerevisiae deletion strains, locus YPL078C, strain atp4, active compounds read low 0.993 | S. cerevisiae deletion strains, locus YPL106C, strain sse1, active compounds read low 0.992 | S. cerevisiae deletion strains, locus YPL240C, strain hsp82, active compounds read low 1 | S. cerevisiae deletion strains, locus YPL256C, strain CLN2, active compounds read low 1 | S. cerevisiae deletion strains, locus YPR119W, strain clb2, active compounds read low 0.996 | S. cerevisiae deletion strains, locus YPR141C, strain kar3, active compounds read low 1.01 | S. cerevisiae deletion strains, locus YPR163C, strain tif3, active compounds read low 1.01 | S. cerevisiae deletion strains, locus YPR167C, strain met16, active compounds read low 1.01 | S. cerevisiae deletion strains, strain wtn01, active compounds read low 1.05 | S. cerevisiae strains, strain wild type, active compounds read low 0.98
